# Assay outcomes as filed in PubChem.
# Rows were chosen to be rich in hits. Some 5.7% of all compounds tested hit in one or more screens of this group.
# hcDAF-12 act – H. contortus DAF-12 activation, primary screen; HEK293 hcDAF-12 lit1-tk-luc reporter, luminescence; 0% DMSO, 100% Δ7-dafachronic acid; activation, % at 6.8 µM; 370,000 compounds, 1.4% hits; AID 652067;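 active = activation above the mean of all tested compounds plus 3 SD, cut at about 5.5% in these data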;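 note: 100% = response to 3 µM Δ7-dafachronic acid high control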
# DAX1 inh-1 – blocks DAX1 repression of SF-1 activated StAR promoter; HEK293T StAR-luciferase reporter, SF-1/DAX-1 repression relief; inhibition, % at 6.8 µM; 370,000 compounds, 1.1% hits; AID 652010;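 active = inhibition above the mean over all tested compounds plus 3 SD, cut at about 3.6% in these data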;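 note: 0% = DAX-1 cells with DMSO and 100% = cells lacking DAX-1 with DMSO; higher inhibition means more luminescence from relief of DAX-1 repression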
# ssDAF12 agonist – S. stercoralis DAF-12 activation, primary screen | 370,000 compounds, 1% hits | HEK293 ssDAF-12/GRIP1 lit1-tk-luc reporter, luminescence; % of 3 µM dafachronic acid response | activation, % at 6.8 µM;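 active = activation above the mean over all tested compounds plus 3 SD, cut at about 0.9% in these data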;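 note: 0% = DMSO-only wells and 100% = 3 µM delta7-dafachronic acid wells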
# AHR activator – human AHR activation. AHR-responsive luciferase reporter cells, luminescence. 320,000 compounds, 2.5% hits. activation, % at 5 µM. P35869. AID 2796; in the data active = activation above about 47%;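 note: 0% = vehicle wells and 100% = reference agonist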
# hgDAF-12 ag – hgDAF-12 agonism, primary luciferase screen. 370,000 compounds, 1.8% hits. activation, % at 6.8 µM. HEK293 GAL4-hgDAF12 UAS-luciferase reporter, agonist luminescence; normalized to butyrate control;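 active = activation above a cutoff set at the mean of all screened compounds plus 3 SD, cut at about 10% in these data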;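 note: 0% = DMSO wells and 100% = sodium butyrate wells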
# DAX1 inh-2 – inhibitors of human orphan nuclear receptor DAX1 (NR0B1); inhibition, % at 6.75 µM; P51843; 340,000 compounds, 0.99% hits; HEK293 Gal4-DAX1 luciferase reporter, luminescence;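 active = inhibition above the mean over all tested compounds plus 3 SD, cut at about 4.2% in these data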;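 note: 0% = DAX1-transfected cells with DMSO and 100% = empty-vector control cells with DMSO; inhibition shows as a rise in luminescence from relieved DAX1 repression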
# Target sequence (P51843 207-470 limits assumed): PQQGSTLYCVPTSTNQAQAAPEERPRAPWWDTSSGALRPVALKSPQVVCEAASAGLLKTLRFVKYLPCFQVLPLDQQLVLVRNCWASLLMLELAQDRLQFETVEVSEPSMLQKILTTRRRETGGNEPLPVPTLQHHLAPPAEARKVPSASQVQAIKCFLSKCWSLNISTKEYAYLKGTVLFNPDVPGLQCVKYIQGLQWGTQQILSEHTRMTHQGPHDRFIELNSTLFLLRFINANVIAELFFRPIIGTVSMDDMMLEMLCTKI
# An asterisk follows results filed as active; x = no result given.
SMILES,hcDAF-12 act,DAX1 inh-1,ssDAF12 agonist,AHR activator,hgDAF-12 ag,DAX1 inh-2
Cn1ccnc1SCC(=O)N1CCN(S(=O)(=O)c2ccccc2)CC1,1,0,-1,1,-2,0
O=C(NC1CCCCCC1)c1ccc([N+](=O)[O-])s1,0,-2,-1,x,-2,-2
COc1ccccc1NC(=O)c1nnn(CC(=O)Nc2ccccc2)c1N,0,-1,-1,47*,1,-1
Cc1cnc(NC(=O)C2(C)CCN2C(=O)C(C)C)s1 (stereo not drawn),2,0,-1,x,4,x
CC(=O)n1cc(/C=N/NC(N)=S)c2ccccc21,0,0,-2,2,-2,2
COC(=O)N/N=C\c1ccc(OC/C=C/c2ccccc2)c(OC)c1,-2,-1,-1,51*,0,1
COCCCn1cnc2c(c1=O)c1nc3ccccc3nc1n2-c1ccccc1,0,0,-1,3,-1,1
CCCN(C(=O)c1cn(CCC)c2ccccc12)c1ccc(Oc2cccnc2)cc1,-3,-3,-2,x,-1,x
CC1=C(C(=O)OCC2CCCO2)C(c2coc3ccc(C)cc3c2=O)C2=C(CCCC2=O)N1 (stereo not drawn),4,0,1.7*,11,-1,-2
Cc1cccc(C)c1OCC(=O)N=Nc1c(O)[nH]c2ccc(Br)cc12,0,0,-2,3,-2,0
CC1=C[C@]2(CN(CC3CC3)C3=N[C@H](c4ccccc4)CC(=O)N32)n2c(=O)n(-c3ccccc3)c(=O)n2C1,-1,x,-1,x,1,x
O=c1[nH]c(CSc2nc3ccccc3s2)nc2ccccc12,1,1,-1,66*,7,2
Cc1ccc(NC(=O)CSCC(=O)N=c2sccn2C)cc1,0,-1,-1,29,-2,-1
Cn1c2ccccc2c2n[nH]c(=O)nc21,-1,0,-1,-2,-2,0
O=C(COc1ccccc1Cl)NCc1nc(-c2ccccc2)no1,-1,0,-1,48*,-3,0
CN(C)CCCN=Cc1c(-c2ccccc2)[nH]n(-c2nc3ccccc3s2)c1=O,-4,0,-2,17,1,0
Cc1cccc(NC(=O)CC2Nc3cccc4cccc(c34)NC2=O)c1 (stereo not drawn),3,0,0,75*,-2,-1
Cc1ccc(N(CC(=O)N2CCCCC2)S(=O)(=O)c2ccc(C)cc2)cc1,-2,-1,-1,-2,0,4.6*
Oc1[nH]c2ccccc2c1C=NCC1CCCO1 (stereo not drawn),6.5*,0,-1,6,5,0
COc1cccc(/C=N/n2c(-c3n[nH]c4c3CCC4)n[nH]c2=S)c1OC,0,0,-1,51*,0,1
COc1cccc(CN2CC(C(=O)NCCCn3ccnc3C)CCC2=O)c1 (stereo not drawn),0,0,-1,-1,1,1
C=CCSc1nnc2c(n1)[nH]c1c(C)cccc12,1,1,-1,64*,5,-1
Cc1ccc(Nc2cc(Cl)nc(N)n2)c([N+](=O)[O-])c1,0,-1,-1,x,-1,1
CC(=O)N/N=C(\N)c1nonc1N,0,0,-1,0,-1,x
O=S1(=O)CC(N2CCCC2)CN1Cc1cn(Cc2ccc(C(F)(F)F)cc2)nn1 (stereo not drawn),0,1,-1,x,1,x
CCCCc1ccc2nc(NC(=O)c3ccc(Br)o3)sc2c1,1,x,-1,x,11*,x
O=C(Nc1ccc2c(c1)OCO2)C1CCCN(S(=O)(=O)c2cccs2)C1 (stereo not drawn),x,x,x,66*,x,0
COc1ccc2c(c1)OC/C(=C/c1cccs1)C2=O,3,4.2*,0,6,10,2
COc1ccccc1Nc1nc(NCC(C)C)nc(N)c1[N+](=O)[O-],-4,0,-1,79*,-1,-2
